# The supplement of paper PMC11732987, “Enantioselective OTUD7B fragment discovery through chemoproteomics screening and high-throughput optimisation” (Communications Chemistry, 2025)
# A number with no mark means an inactive call.
# What was measured:
# Assay in all cases: log2 ratio of Biotin-Ahx-Ub-VS probe labelling (fragment/DMSO); higher = less target engagement (more negative = stronger competition), active = hit call of the paper (q ≤ 0.05, log2 ratio ≤ -1)
# Settings in all cases: compound concentration: 200 uM; treatment time: 3 h
# [1] = target: T1, OTUD6B (UniProt Q8N6M0)
# T1 sequence (whole entry): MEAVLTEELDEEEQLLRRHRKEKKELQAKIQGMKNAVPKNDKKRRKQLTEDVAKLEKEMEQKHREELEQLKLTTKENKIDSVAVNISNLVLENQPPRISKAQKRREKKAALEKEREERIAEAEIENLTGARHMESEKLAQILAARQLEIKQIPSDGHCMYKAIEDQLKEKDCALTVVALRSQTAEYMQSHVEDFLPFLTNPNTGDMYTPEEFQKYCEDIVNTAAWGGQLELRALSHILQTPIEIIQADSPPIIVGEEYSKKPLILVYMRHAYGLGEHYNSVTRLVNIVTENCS
# Procedure, shortened: (§1)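 Labelled DUBs from HEK293T lysate were NeutrAvidin-enriched, digested with LysC and trypsin, and run by diaPASEF LC-MS/MS. Before that, each 495 µg sample in Tris/CHAPS/IGEPAL buffer with protease inhibitors was treated in triplicate with fragment at 200 µM or vehicle for 3 h, then with Biotin-Ahx-Ub-VS at 0.5 µM final for 1 h. Values are average log2 ratios of fragment over vehicle by unpaired t-test, based on global-median-normalised Spectronaut label-free quantities from proteins with ≥2 unique peptides.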
# [2] = target: T2, OTUD7B (UniProt Q6GQQ9)
# T2 sequence (whole entry): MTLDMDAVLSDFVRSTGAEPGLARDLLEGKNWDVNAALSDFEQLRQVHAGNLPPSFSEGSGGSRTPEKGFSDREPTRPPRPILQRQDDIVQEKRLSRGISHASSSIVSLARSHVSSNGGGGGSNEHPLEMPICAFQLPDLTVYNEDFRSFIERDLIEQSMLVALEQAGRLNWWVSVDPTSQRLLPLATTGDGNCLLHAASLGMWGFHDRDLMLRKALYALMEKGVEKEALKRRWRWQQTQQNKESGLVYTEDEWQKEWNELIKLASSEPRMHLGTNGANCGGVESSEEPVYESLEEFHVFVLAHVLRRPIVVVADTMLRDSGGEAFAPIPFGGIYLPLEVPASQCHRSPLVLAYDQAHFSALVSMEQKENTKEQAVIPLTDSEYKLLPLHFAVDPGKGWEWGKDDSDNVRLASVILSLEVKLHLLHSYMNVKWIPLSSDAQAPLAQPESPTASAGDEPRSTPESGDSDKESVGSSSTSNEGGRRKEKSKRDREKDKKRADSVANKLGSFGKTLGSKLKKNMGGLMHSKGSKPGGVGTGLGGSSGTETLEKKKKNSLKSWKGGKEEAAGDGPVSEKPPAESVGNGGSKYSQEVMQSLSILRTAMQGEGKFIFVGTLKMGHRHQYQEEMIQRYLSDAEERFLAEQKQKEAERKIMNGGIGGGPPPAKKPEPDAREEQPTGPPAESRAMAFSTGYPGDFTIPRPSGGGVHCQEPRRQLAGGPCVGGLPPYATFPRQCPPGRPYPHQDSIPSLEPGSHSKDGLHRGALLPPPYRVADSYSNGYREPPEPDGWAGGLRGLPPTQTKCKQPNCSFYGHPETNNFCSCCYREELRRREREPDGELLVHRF
# Procedure, shortened: as §1
# [3] = target: PRPF8 (UniProt Q6P2Q9)
# Procedure, shortened: as §1
# [4] = target: T3, PSMD7 (UniProt P51665)
# T3 sequence (whole entry): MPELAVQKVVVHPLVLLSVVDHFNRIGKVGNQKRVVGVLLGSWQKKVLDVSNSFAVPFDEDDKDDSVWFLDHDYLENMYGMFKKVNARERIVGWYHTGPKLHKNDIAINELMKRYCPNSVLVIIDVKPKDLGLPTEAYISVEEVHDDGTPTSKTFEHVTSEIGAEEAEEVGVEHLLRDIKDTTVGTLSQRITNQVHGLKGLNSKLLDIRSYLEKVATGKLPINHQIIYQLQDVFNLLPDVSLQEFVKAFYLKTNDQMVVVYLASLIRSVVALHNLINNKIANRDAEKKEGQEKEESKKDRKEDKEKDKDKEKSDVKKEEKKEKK
# Procedure, shortened: as §1
# [5] = target: UCHL1 (UniProt P09936)
# Procedure, shortened: as §1
# [6] = target: T4, UCHL3 (UniProt P15374)
# T4 sequence (whole entry): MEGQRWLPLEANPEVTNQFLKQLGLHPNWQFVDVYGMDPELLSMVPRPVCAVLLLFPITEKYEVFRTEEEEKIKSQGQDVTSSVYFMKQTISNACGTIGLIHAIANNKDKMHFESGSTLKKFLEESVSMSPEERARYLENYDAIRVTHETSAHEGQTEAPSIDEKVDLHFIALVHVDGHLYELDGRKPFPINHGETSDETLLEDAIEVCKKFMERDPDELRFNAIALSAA
# Procedure, shortened: as §1
# [7] = target: T5, UCHL5 (UniProt Q9Y5K5)
# T5 sequence (whole entry): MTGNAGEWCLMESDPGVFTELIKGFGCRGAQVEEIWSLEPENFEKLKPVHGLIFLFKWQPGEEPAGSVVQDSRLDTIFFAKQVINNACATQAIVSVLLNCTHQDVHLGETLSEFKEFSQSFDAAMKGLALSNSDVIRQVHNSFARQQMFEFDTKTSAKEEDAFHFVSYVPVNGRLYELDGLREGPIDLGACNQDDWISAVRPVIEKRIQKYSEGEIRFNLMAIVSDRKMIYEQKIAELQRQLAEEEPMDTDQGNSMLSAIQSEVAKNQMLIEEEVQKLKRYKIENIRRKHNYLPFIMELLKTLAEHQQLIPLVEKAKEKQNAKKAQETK
# Procedure, shortened: as §1
# [8] = target: USP10 (UniProt Q14694)
# Procedure, shortened: as §1
# [9] = target: T6, USP15 (UniProt Q9Y4E8)
# T6 sequence (whole entry): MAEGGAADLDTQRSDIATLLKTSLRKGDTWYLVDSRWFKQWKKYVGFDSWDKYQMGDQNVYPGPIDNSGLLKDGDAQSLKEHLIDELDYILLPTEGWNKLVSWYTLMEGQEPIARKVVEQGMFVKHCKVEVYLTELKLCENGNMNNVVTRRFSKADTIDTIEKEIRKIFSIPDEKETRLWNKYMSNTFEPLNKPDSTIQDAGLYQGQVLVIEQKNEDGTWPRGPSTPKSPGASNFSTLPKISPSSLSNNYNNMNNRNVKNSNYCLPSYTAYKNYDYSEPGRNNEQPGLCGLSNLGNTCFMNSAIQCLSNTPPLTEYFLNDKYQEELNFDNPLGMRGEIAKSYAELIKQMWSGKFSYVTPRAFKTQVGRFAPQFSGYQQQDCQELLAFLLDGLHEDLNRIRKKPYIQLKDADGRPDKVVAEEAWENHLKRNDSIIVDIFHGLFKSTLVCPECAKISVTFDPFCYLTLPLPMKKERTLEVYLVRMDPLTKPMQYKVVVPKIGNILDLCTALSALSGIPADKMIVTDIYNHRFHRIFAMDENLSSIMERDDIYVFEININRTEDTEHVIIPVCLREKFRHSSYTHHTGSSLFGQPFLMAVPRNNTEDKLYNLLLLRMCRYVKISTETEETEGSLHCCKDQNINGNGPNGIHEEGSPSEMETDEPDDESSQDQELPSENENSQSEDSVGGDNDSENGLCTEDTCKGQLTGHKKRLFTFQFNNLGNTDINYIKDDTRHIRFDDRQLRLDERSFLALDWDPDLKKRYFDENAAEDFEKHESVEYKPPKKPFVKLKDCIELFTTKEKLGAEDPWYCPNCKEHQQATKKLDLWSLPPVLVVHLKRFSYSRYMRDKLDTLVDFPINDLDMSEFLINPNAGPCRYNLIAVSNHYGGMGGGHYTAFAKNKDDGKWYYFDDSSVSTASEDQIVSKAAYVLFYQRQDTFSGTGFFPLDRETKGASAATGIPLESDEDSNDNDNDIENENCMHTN
# Procedure, shortened: as §1
# Sequence of USP10 (Q14694 whole entry): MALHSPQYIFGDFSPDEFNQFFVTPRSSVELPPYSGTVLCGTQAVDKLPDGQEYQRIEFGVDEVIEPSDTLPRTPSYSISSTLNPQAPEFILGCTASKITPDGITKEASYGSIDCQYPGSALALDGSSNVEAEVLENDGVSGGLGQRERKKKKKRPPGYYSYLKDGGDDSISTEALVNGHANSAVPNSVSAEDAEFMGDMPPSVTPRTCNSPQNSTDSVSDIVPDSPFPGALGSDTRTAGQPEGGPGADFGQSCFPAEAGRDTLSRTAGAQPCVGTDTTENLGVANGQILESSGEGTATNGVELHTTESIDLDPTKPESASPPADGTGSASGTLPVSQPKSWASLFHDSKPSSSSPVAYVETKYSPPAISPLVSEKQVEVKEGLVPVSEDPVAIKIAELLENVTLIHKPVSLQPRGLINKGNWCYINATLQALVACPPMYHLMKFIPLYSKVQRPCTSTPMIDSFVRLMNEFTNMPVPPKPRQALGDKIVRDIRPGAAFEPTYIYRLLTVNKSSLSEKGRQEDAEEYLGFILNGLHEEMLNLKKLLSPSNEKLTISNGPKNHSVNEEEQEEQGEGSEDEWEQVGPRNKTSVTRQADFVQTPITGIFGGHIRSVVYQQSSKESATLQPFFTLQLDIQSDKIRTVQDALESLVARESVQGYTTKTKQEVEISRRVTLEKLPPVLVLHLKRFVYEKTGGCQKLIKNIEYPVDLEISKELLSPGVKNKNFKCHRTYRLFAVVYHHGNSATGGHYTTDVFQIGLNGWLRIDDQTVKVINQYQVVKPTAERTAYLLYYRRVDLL
# Sequence of UCHL1 (P09936 whole entry, looked up): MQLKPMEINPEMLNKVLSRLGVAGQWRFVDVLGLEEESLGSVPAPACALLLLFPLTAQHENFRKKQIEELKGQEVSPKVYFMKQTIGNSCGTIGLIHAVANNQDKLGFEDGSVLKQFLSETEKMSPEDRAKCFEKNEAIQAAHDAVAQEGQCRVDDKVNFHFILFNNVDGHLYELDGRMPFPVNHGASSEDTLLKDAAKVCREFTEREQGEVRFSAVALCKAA
structure (smiles),measurement,setting,value
O=C(CCl)N1CCC(OCc2ccccc2F)CC1,log2 ratio of Biotin-Ahx-Ub-VS probe labelling,[1],0.102
same,log2 ratio of Biotin-Ahx-Ub-VS probe labelling,[2],-0.198
same,log2 ratio of Biotin-Ahx-Ub-VS probe labelling,[3],0.14
same,log2 ratio of Biotin-Ahx-Ub-VS probe labelling,[4],0.0473
same,log2 ratio of Biotin-Ahx-Ub-VS probe labelling,[5],-1.13 (active)
same,log2 ratio of Biotin-Ahx-Ub-VS probe labelling,[6],0.341
same,log2 ratio of Biotin-Ahx-Ub-VS probe labelling,[7],-0.00457
same,log2 ratio of Biotin-Ahx-Ub-VS probe labelling,[8],-0.192
same,log2 ratio of Biotin-Ahx-Ub-VS probe labelling,[9],-0.104
